The whole screen tested about 69,000 compounds, of which about 8,600 (12%) showed an effect of 50% or more. For the sample, strong results were picked, then their nearest neighbours and some compounds at random.
test system: Plasmodium berghei; assay: Screen against P. berghei liver stage (PbLuc), transformed with Luciferase, at 10uM; type: functional, HepG2; settings: tested at 10 uM

SMILES	INHIBITION
Cc1cccc(COC[C@H]2CC[C@H]3[C@H](CCN3C(=O)CC3CC3)O2)n1	2.84%
CCn1cc(CN2CCCN(C(=O)c3sccc3OC)CC2)cn1	-34%
O=C(NCC1CC1)c1nnc2ccc(Cl)cc2n1	5.21%
CC(=O)N(Cc1ncc(C)o1)C1CCN(Cc2nccn2C)C1 (stereo not drawn)	11.45%
CC1CN(Cc2cccc(CN)c2)CCO1 (stereo not drawn)	59.1%
Cc1ccc(C)c(S(=O)(=O)NC(=O)c2cccc3c2OCCO3)c1	68.8%
CCc1ccc(NC(=O)N2C[C@@H]3C[C@H](C(=O)NC)[C@H](C2)O3)cc1	15%
CCc1nc(CN2CCN(C(=O)C3(C#N)CCCCC3)CC2)cs1	-9.37%
CN1C(=O)CC(c2ccccc2)C12CCN(CC1CC1)CC2 (stereo not drawn)	-40.5%
CC(C)c1nc(CN(C)C(=O)c2ccc3c(c2)OCC(=O)N3)cs1	-19.9%
Cc1nn(C)c(N2CCCN(C)CC2)c1CNC(=O)C(C)(C)C	-49.5%
CC(C)C(=O)Nc1ncn(Cc2cccc(Br)c2)n1	53.3%
Cc1noc(C)c1CN1CCO[C@H]2CN(Cc3ccc(F)cc3)C[C@H]21	49.2%
CN(C)C(=O)c1cc2ncc(C(=O)NC3CCCC3)cc2n1C	-71.5%
CN1CCC(N2CC[C@H](c3nc4ccc(C(F)(F)F)cc4[nH]3)C2)CC1	24.3%
O=C(NCc1ccon1)c1c(F)cc(Br)cc1F	-7.83%
COc1cc(N2CCC3(CC(=O)N(Cc4csc(C)n4)C3)C2)ncn1 (stereo not drawn)	58.4%
COC1CCN(c2ccc(NC(=O)Cn3cccn3)cc2)CC1	8.31%
CCN1CCC(CC(=O)N2CCN(c3ccccc3OC)CC2C)CC1 (stereo not drawn)	21.2%
CCOc1ccc(Cl)cc1C1CCCCN1 (stereo not drawn)	54.9%
CC1(C(=O)N2CCOCC2)CN(Cc2ccccc2F)CCO1 (stereo not drawn)	25.6%
Cc1nn(C)cc1C(=O)N1CCCn2nc(CN3CC[C@H](F)C3)cc2C1	38.5%
O=C(NCc1cccs1)[C@@H]1CC[C@@H]2[C@@H](CCN2c2ncccn2)O1	3.25%
NC(=O)c1cccc(CCNC(=O)N2CCCC2)c1	58.1%
C[C@@H](CO)Nc1cc(-c2cn[nH]c2)ncn1	20.4%
CCc1ncc(CN(C)C2CCN(C(C)C)CC2)cn1	-27.1%

SMILES	INHIBITION
N#CCCN(CC1CCCO1)C(=O)c1ccsc1 (stereo not drawn)	57.9%
Cn1ncc2c(=O)[nH]c(CN3CCCC3c3ccsc3)nc21 (stereo not drawn)	-19.6%
Cn1nc(C2CN(C(=O)c3cccnc3)C2)c2nccnc21	32.8%
CSCc1cc(F)ccc1CNC(=O)N1CCC(CO)CC1	56.6%
COc1ccc(NC2(C(=O)N3CCCn4cncc4C3)CCCC2)cc1	18.5%
Cc1cc(C(=O)N2CC[C@@]3(C[C@@H](NS(C)(=O)=O)CCO3)C2)no1	69.5%
O=C(CC1CCC2(CC1)CCN(Cc1nccs1)CC2)N1CC=CC1	35.2%
O=C(O)c1cc(C2CC2)nc2c(Cl)cnn12	29.2%
CN1CCOC(CNCCc2ccccn2)C1 (stereo not drawn)	39.5%
Cn1ncc2c(NCCC34CCCN3CCC4)nc(C3CCCC3)nc21	-12.2%
CNC(=O)C1CN(Cc2c[nH]cn2)CCN(C2CCOCC2)C1 (stereo not drawn)	25.6%
CN(C)c1ccc(C2CCN(c3cnccn3)CC2)nc1	1.93%
Cc1nc(N2CCN(C(=O)c3ccncc3)CC2)c2c(n1)c(C)nn2C	33.3%
CCc1nc(C)c(-c2nccn2CC2CCN(C3CCCC3)CC2)[nH]1	22.5%
O=S(=O)(C1CC1)N1CCc2onc(COc3ccccn3)c2C1	61.5%
Cc1cc(=O)n2ncnc2n1CC(O)c1ccccc1Cl (stereo not drawn)	2.37%
O=C(NCc1cccs1)c1nc2c(o1)CN(C(=O)c1cccnc1)C2	-4.4%
COc1cc(-c2nccn2CCn2cccn2)cc2c1OCO2	9.56%
CCc1[nH]c2c(CNc3nccc(N)n3)cc(F)cc2c1C	55.4%
CCn1c(CN(C)C(=O)c2ccc(O)nc2)nc2ccccc21	-82.4%
CC(C)CNC(=O)CN1C=Nc2ccccc2S1(=O)=O	56.1%
COC(=O)C(C)(C)NC(=O)C1CC(=O)N(CC2CC2)C1 (stereo not drawn)	25.1%
Cc1nn(C)c(C)c1C1CCCN1CC(=O)Nc1ccc(Cl)cn1 (stereo not drawn)	-48.4%
Cc1cc(C)n(C2CCCN(C(=O)Cc3cn4ccsc4n3)C2)n1 (stereo not drawn)	-15.52%
O=C(O)c1ccn(-c2ccc(NC(=O)c3ccccc3Cl)cc2)n1	46.1%
COCCN1CCC(NCc2c(F)cccc2F)C1 (stereo not drawn)	25.4%

SMILES	INHIBITION
CN1CCCCC1CC(=O)Nc1ccc2ncn(C)c2c1 (stereo not drawn)	9.41%
O=C(c1cc[nH]n1)N1CCc2ccc(S(=O)(=O)N3CCOCC3)cc2C1	26.5%
CC(=O)c1ccccc1-c1nc(CC2CCN(C)CC2)no1	24.7%
Cc1nc([C@@H]2C[C@@H]3CCN(C(=O)c4ccsc4)C[C@H]3O2)no1	18.5%
O=C(CCn1cccn1)NCCOc1cccc(Cl)c1	54.4%
O=C(COc1ccc(Cl)cc1)N1CCN(c2cnccn2)CC1	-126%
O=C(c1cn(CC(=O)N2CCCC2)c2ccccc12)C1CC1	71.7%
Cc1nc(C(=O)N2CCC(c3cc(CCO)n(C)n3)C2)co1 (stereo not drawn)	19.3%
CC(C(=O)NCc1ccc(N2CCCCCC2)nc1)S(C)(=O)=O (stereo not drawn)	-12.2%
CCOCC(=O)NC1(c2cccc(Br)c2)CC1	45.1%
CC(C)C(=O)N1CCCC2(C1)CN(c1nncs1)CCO2 (stereo not drawn)	30.3%
O=C(Nc1ccccc1-c1ccccc1)N1C[C@@H]2CNC[C@]2(C(=O)O)C1	55.4%
CN(C)c1nc2sc(C(=O)N3CCN(C(=O)OC(C)(C)C)CC3)cc2s1	-9.39%
CCN1CCCC1CN(Cc1cc[nH]n1)CC1CCN(CCOC)CC1 (stereo not drawn)	45%
O=C(O)c1cc(S(=O)(=O)Nc2cccc3c2OCCO3)c(Cl)cc1F	81.7%
Cc1ccccc1C(=O)N1CCOCC1CN(C)C (stereo not drawn)	1.06%
Cc1c(C)n(CC(O)CN2CCCCCC2)c2c(Cl)cccc12 (stereo not drawn)	-48.6%
O=C(CC1CC1)N1CCC2(CC(=O)N(c3cccc(F)c3)C2)C1 (stereo not drawn)	-40.5%
FC(F)COc1ccccc1NCc1nnsc1Cl	8.9%
CS(=O)(=O)NCCC(=O)NCc1cccnc1-n1cnc2ccccc21	41.2%
Cc1ccc(N2CCN(C)c3ncccc3C2)nn1	48.2%
N#Cc1ccc(CN2CCCC2Cn2cccn2)cc1 (stereo not drawn)	9.14%
c1ccc(CCCN2CCN(c3ccc4nncn4n3)CC2)cc1	74.7%
CC(C)CCN1C2(CCN(C(=O)C3(C)CC3)C2)c2ccccc2S1(=O)=O (stereo not drawn)	6.55%
CCOC(=O)c1cc2n(n1)CCCO2	57.6%
O=C(Cc1ccc2c(c1)OCCO2)N1CCN(c2cnccn2)CC1	-5.25%

SMILES	INHIBITION
Cn1cc(S(=O)(=O)Nc2c(F)cccc2N2CCCC2)cn1	-11.9%
NC(=O)c1cnc(NC2CC2)nc1CCNC(=O)Cc1ccccc1	-50.3%
CCCn1nccc1C(=O)Nc1nc(C)c(C)s1	-9.44%
Cc1cc(C)n(CC(=O)N(C)Cc2csc(-c3cccs3)n2)c(=O)n1	38.5%
COCCN1CCOCC2(CCN(c3cnccn3)CC2)C1	29.4%
CCc1cnc(CNC(=O)NCCCO)s1	-25.6%
COCCC(Cc1cccc(Br)c1)C(N)=O (stereo not drawn)	25.3%
CC(C)CN1CC(C(=O)NCCNc2ncccn2)CC1=O (stereo not drawn)	21.6%
CC(=O)NC1CCN(c2nc(N(C)C)nc3c2CCCC3)CC1	46.6%
Cc1nc(CN2CCCN(C(=O)c3ccn(C)c(=O)c3)CC2)cs1	-12.2%
Cc1cc(C)n(-c2cncc(NCCNC(=O)c3cccnc3)n2)n1	31.9%
COCC[C@]1(O)CCN(C2CCN(C(=O)C3CCC3)CC2)C[C@H]1C	36.4%
CN(C)Cc1cc(C2CCCCN2S(=O)(=O)c2cccc(Cl)c2)nn1C (stereo not drawn)	37.8%
Cc1nccn1CCN(C)C(=O)c1cn(CC2CCCCC2)nn1	41.8%
Cc1nnc(N2CCO[C@H]3[C@@H](OCc4ccccn4)CC[C@@H]32)s1	11.4%
O=C(c1ncccn1)N1CCC2(CC1)COC(COc1ccccn1)C2 (stereo not drawn)	12.6%
COc1cccc(CNCc2c(C(C)C)nn(C)c2N(C)C)c1OC	-7.84%
CC(C)CSCCCNC(=O)C1CCC1	52.3%
Cc1ncsc1C(=O)NCc1ccnc(OCC(F)(F)F)c1	73.05%
CS(=O)(=O)N1CC[C@]2(O)CCN(c3cc(C#N)ccn3)C[C@@H]2C1	52.2%
O=C(c1ccc(F)c(Cl)c1)N1C[C@H]2CC[C@@H](C1)N(Cc1ccccc1)C2	68.5%
Cc1cc(C(=O)N2CCC(O)(Cn3c(C)cc4ccncc43)CC2)on1	9.05%
COCCC(=O)NCCc1nc2cc(-c3ccc(OC)cc3)ncn2n1	23.5%
Cc1cc(C)n(Cc2cc(C(=O)N3CCCC3c3ccccn3)n[nH]2)n1 (stereo not drawn)	39.7%
Cn1nc(CNC(=O)c2cccc(C(F)(F)F)c2)c2c1CCOC2	15.9%

— ChEMBL document CHEMBL4513216, “Probing the Open Global Health Chemical Diversity Library for Multistage-Active Starting Points for Next-Generation Antimalarials” (ACS Infect Dis, 2020)
